# In PubChem BioAssay AID2253 (Southern Research Specialized Biocontainment Screening …, 2010):
# Among all 2,200 compounds or so, about 1,300 (59%) were called active. The set was probably picked from earlier hits. The list is a sample of the results. Entries with a potency or affinity are not part of this list. Unmarked numbers belong to inactive results. No rule for the calls is given here.
# Test: human monocytic cell viability reduction – S. typhimurium screen hits, cytotoxicity control for Salmonella PhoP regulon inhibitors, dose response (AID 2253)
# Settings: THP-1 viability, CellTiter-Glo luminescence, 72 h; series mostly up to 50 µM; viability: at the top concentration
Compound,viability,outcome
CC(=O)N1CCC(N(CCN2CCOCC2)C(=S)Nc2cccc(C)c2C)CC1,86.5%,–
O=c1cc(CSc2nc(NCc3ccccc3)c3ccccc3n2)nc2ccc(Cl)cn12,83.5%,–
CNc1ncc(Cc2ccccc2)s1,98.4%,–
Cc1nc(N2CCN(Cc3ccccc3)CC2)nc2c1C(=O)CC(C)C2 (stereo unspecified),82.4%,–
CCOC(=O)Nc1ccc(C)cc1C,91.4%,–
CCOC(=O)c1ccc(NC(=O)Nc2cc(C)on2)cc1,99.5%,–
CCOC(=O)C1CCCN(C(=O)c2sc3nc(C)nc(N4CCOCC4)c3c2C)C1 (stereo unspecified),86.6%,–
CCCCNC(=O)Oc1cccc(N2CCCC2=O)c1,101%,–
CCCOc1ccc(C(=O)CCC(=O)OCC(=O)N2CC(=O)Nc3ccccc32)cc1,96.4%,–
O=S1(=O)C=CC(Nc2ccccc2)C1 (stereo unspecified),85.5%,–
CC(C)N(Cc1nc(-c2ccccc2)no1)C(=O)CN(C)S(=O)(=O)c1ccccc1,82.1% [at 25 µM],–
C[C@H]1COc2c(N3CCN(C)CC3)c(F)cc3c(=O)c(C(=O)O)cn1c23,99.5%,–
Cc1nc(-c2ccccc2)cc(=O)[nH]1,96.8%,–
Cc1ccc(Oc2nnc(-c3ccccc3)c3ccccc23)cc1,101%,–
COC(=O)c1cc(C#N)c(Oc2cccc(C)c2C)nc1C,88.2%,–
COc1ccc(NC(=O)ON=C2c3ccccc3-c3ccccc32)cc1,89%,–
Cc1ccc(C(=O)Nc2ccccc2C(N)=O)o1,86.6%,–
NC(=O)c1ccccc1N=Cc1ccccn1,91.5%,–
Cc1scc(C(=O)O)c1-c1c(C(=O)O)csc1C,96.9%,–
COC(=O)c1ccc(Sc2ccccc2NS(=O)(=O)c2ccc(C)cc2)nc1,91.1%,–
COc1cc(OC)c(C(=O)Nc2ccc(S(=O)(=O)Nc3ncccn3)cc2)cc1OC,98.1%,–
CN(CC(=O)NCc1cccc(F)c1)C(=O)c1ccco1,84.9%,–
N/C(=N\c1nc2ccccc2o1)NC(=O)c1ccccc1F,94.7%,–
CCCOc1ccc(/C=N/O)cc1,94.1%,–

Compound,viability,outcome
CC(=O)NC12CC3CC(C1)CC(C(=O)OCC(=O)c1ccc4c(c1)OCCO4)(C3)C2,82.9%,–
O=C1CN(C(=O)COC(=O)CCC(=O)c2ccc3c(c2)OCCO3)c2ccccc2N1,87.7%,–
Cn1c(NCc2cccs2)nc2ccccc21,86.8%,–
O=C(CSC1CCCCC1)Nc1ccccc1Br,100%,–
CN1CCN(S(=O)(=O)c2ccc(N)cc2)CC1,101%,–
COc1cc(C=O)ccc1OCCCOc1ccccc1[N+](=O)[O-],84.3%,–
O=C(CNC(=O)c1ccco1)OCC(=O)c1ccc2c(c1)CCCC2,103%,–
CC(C)(C)C1CCC2(CC1)Nc1cccc3cccc(c13)N2,112%,–
Cc1ccc(C(=O)NCC(=O)OCC(=O)N2CCCc3ccccc32)cc1,112%,–
COc1cccc(-n2c(N)c(C(=O)Nc3c(C)n(C)n(-c4ccccc4)c3=O)c3nc4ccccc4nc32)c1,87.9%,–
CCCc1cc(=O)oc2cc(OCC(=O)N3CCc4ccccc43)ccc12,96.1%,–
CCn1c(SCc2ccc(F)cc2)nc2ccccc2c1=O,86.5%,–
COc1cc(Cc2cc(N)nc(N)n2)cc(OC)c1OC,82.9%,–
Cn1c(N)c(C(=O)COC(=O)C2CCCCC2)c(=O)n(C)c1=O,92.8%,–
CCC(OC(=O)C(NC(=O)c1ccccc1)c1ccccc1)C(=O)Nc1cc(C)on1 (stereo unspecified),81.7%,–
O=C(NCCc1ccc(Cl)cc1)/C(=C/c1cccnc1)NC(=O)c1ccccc1,82.7%,–
O=C(N/N=C/c1coc2ccc(Cl)cc2c1=O)c1cc(O)cc(O)c1,88.3%,–
Cc1occc1C(=O)n1cnc2ccccc21,83.7%,–
O=c1[nH]c2ccccc2n1C1=CCCC1,101%,–
Cc1ccc2c(c1)cc(CN(Cc1ccc3c(c1)OCO3)C(=O)c1cnccn1)c1nnnn12,84.1%,–
COC(=O)c1sccc1N/N=C(\C)c1ccc(F)c(Cl)c1,105%,–
CCOc1ccc(CSC(CC(=O)O)C(=O)O)cc1 (stereo unspecified),95.8%,–
CC(=O)N1C(=O)C2(C(C#N)=C(N)Oc3c2c(C)nn3-c2ccccc2)c2ccccc21 (stereo unspecified),85.7%,–
O=C(NCc1ccc2c(c1)OCO2)c1ccc(-n2cnnn2)cc1,84.5%,–

Compound,viability,outcome
Cc1cc(C)cc(NC(=O)CSc2nc3c(c(=O)[nH]2)CN(Cc2ccc(F)cc2)CC3)c1,81.4% [at 25 µM],–
Cn1cc(C(CC(=O)O)C(=O)O)c2ccccc21 (stereo unspecified),86%,–
c1ccc(OCCCN2CCCC2)cc1,96.7%,–
COCCNC(=O)c1ccccc1NS(=O)(=O)c1ccc(Br)s1,87.3%,–
CCOc1ccccc1OCC(=O)Nc1ccc(S(=O)(=O)Nc2nc(C)cc(C)n2)cc1,89.7% [at 25 µM],–
Cc1[nH]n(-c2ccccc2)c(=O)c1-c1ccc(Cl)cc1,89.1%,–
Cc1nn(-c2ccccc2)c(C)c1C(=O)OC/C(O)=C(\C#N)c1nc2ccccc2[nH]1,97.8%,–
C/C(=C\C(=O)OCCCCCCCCC(=O)O)C[C@@H]1OC[C@H](C[C@@H]2O[C@H]2[C@@H](C)[C@H](C)O)[C@@H](O)[C@H]1O,96.3%,–
O=C1C2C3c4ccccc4C(c4ccccc43)C2C(=O)N1c1cccc2cccnc12 (stereo unspecified),81%,–
Brc1ccc2cccnc2c1,88.6%,–
CCc1cc2c(NCCC(=O)O)nc(C)nc2s1,93%,–
c1ccc(Oc2cc(-c3ccccc3)ncn2)cc1,82.3%,–
CCOc1ccc(S(=O)(=O)Nc2ccc(C(=O)N/N=C/c3c(C)nn(-c4ccccc4)c3N3CCCC3)cc2)cc1,80.5%,–
Fc1ccc(-c2n[nH]c(=S)n2/N=C/c2c[nH]c3ccccc23)cc1,89.4%,–
Cc1cc(=O)[nH]c(N/N=C/c2c[nH]c3ccccc23)n1,86.4%,–
COc1ccc(-c2cc(C(=O)O)[nH]n2)cc1OC,99.8%,–
Cn1cccc1C(=O)OCc1csc(-c2ccccc2)n1,92.6%,–
N#CC1(C#N)COC23CCCCC2C1(C#N)C(=N)O3 (stereo unspecified),109%,–
Cc1nc(C(=O)Nc2ccc(Cl)cc2)nn1-c1ccc([N+](=O)[O-])cc1,80.2%,–
O=C(NC(CO)Cc1ccc([N+](=O)[O-])cc1)C(Cl)Cl (stereo unspecified),82.4%,–
CCOC(=O)C1(S(=O)(=O)c2ccccc2)CCN(Cc2ccc(Cl)cc2)CC1,101% [at 25 µM],–
Cc1ccc(NC(=O)C2CC(=O)NC(N3CCCCC3)=N2)cc1Cl (stereo unspecified),97.1%,–
CCN(CC)C(=O)CP(=O)(c1ccccc1)c1ccccc1,89.9%,–
CCn1c2ccccc2c2cc(NC(=O)C(C)Oc3ccccc3)ccc21 (stereo unspecified),85.2%,–

Compound,viability,outcome
O=C(CCNS(=O)(=O)c1cccc2nsnc12)NCc1cccs1,96.8%,–
O=C(OCC1COc2ccccc2O1)c1ccccc1F (stereo unspecified),105%,–
CCC1C2CN(C(C)=O)CC=C2C(C#N)=C(N)C1(C#N)C#N (stereo unspecified),107%,–
O=C(CCCN1C(=O)CCC1=O)Nc1ccc2c(c1)OCCO2,87.8%,–
CCCNC(=O)CSc1nnc(C)s1,103%,–
CC(=O)Nc1cccc(OC(=O)c2ccoc2C)c1,104%,–
CO/N=C(/C(=O)N[C@@H]1C(=O)N2C(C(=O)O)=CCS[C@H]12)c1cnc(N)s1,111%,–
COc1ccc(-c2ccccc2)cc1NCc1ccccc1C,83.1%,–
CCOC(=O)Cc1ccc2sc(-c3ccccc3)nc2c1,82.3%,–
COC(=O)Cc1c(C)nc2nc(NCc3ccc(Cl)cc3)[nH]n2c1=O,92%,–
CC(C)NC(=O)CSc1nc(N)c(NC(=O)c2ccccc2F)c(=O)[nH]1,101%,–
CN1c2ccccc2C(O)=C(C(=O)Nc2ccccc2)S1(=O)=O,81.3%,–
O=C(O)CCCCCN1C(=O)c2ccc(C(=O)O)cc2C1=O,92.1%,–
CC(=O)N1N=C(c2ccco2)CC1c1ccc(Br)cc1 (stereo unspecified),95.1%,–
CCOC(=O)CN(C)Cc1c[nH]c2ccccc12,95.1%,–
O=C(c1ccccc1S(=O)(=O)NCc1ccccc1)N1CCCC1,83.8%,–
CN(C)CCOC(=O)Cc1ccc(Cl)cc1,106%,–
O=C(c1cccnc1Nc1ccc2c(c1)CCC2)N1CCOCC1,87.5%,–
O=C(NCc1ccco1)c1ccc(Br)s1,99.7%,–
Cn1c(=O)n(CC(=O)Nc2ccccc2)c2ccccc21,98.8%,–
O=C(/C=C/c1ccccc1)N/C(=C/c1ccccc1)C(=O)N1CCOCC1,91.7%,–
CN(C)c1ccnc(-n2cccc2/C=N/OCc2ccccc2)c1C#N,84.2%,–
COC(=O)c1sc2nc(CSc3nc4ccc(C)cc4[nH]3)[nH]c(=O)c2c1C,90.8%,–
CCc1cccc2c(C#N)cn(CC(=O)NCCOC)c12,98.8%,–

Compound,viability,outcome
CN1CCN(c2c(F)cc3c(=O)c(C(=O)O)cn4c3c2SCC4)CC1,–,inactive
S=c1nc(-c2ccccc2)oc2c1CCCC2,93.2%,–
COc1ccc(-c2ccc(C#N)c(SCC(=O)NCCc3ccccc3)n2)cc1OC,85.9%,–
CCC(CC)C(=O)NCCc1ccc(OC)cc1,84.2%,–
CCOC(=O)c1ccc2c(c1)C(=O)N(C1CCCCC1)C2=O,101%,–
N#CC1=C(S)N(c2ccccc2)C(c2ccc(-c3ccccc3Cl)o2)NC1=O (stereo unspecified),92.5%,–
O=c1c2ccccc2nnn1Cc1ccccn1,88.6%,–
CCOC(=O)N1CCN(C(=O)c2cn(CC(C)C)c(=O)c3c2c2ccccc2n3C)CC1,92%,–
N#CCOC(=O)c1sccc1-n1cccc1,98%,–
Cc1cc(C)c(C#N)c(SCc2cn3ccccc3n2)n1,86.7% [at 25 µM],–
CCN(CC)c1nc2n(c(=O)n1)CCO2,87%,–
COC(=O)Cc1c(O)ccn(Cc2ccc(F)cc2)c1=O,93.3%,–
CC1CCN(C(c2cc3cc4c(cc3[nH]c2=O)OCO4)c2nnnn2CC2CCCO2)CC1 (stereo unspecified),90%,–
CCOC(=O)C1CCCN(C(=O)Cc2ccc(Cl)cc2)C1 (stereo unspecified),93.5%,–
COCC(=O)N=Nc1c(O)[nH]c2ccccc12,93.8%,–
Cc1ccc(N(CC(=O)N/N=C/c2ccco2)S(=O)(=O)c2ccccc2)cc1,80.2%,–
C=CCn1c(C)cc(C(=O)CSc2nc(N)cc(N)n2)c1C,82.7%,–
COc1c(/C=N/Nc2nc(N3CCCCC3)nc(N3CCCCC3)n2)cccc1[N+](=O)[O-],90.2%,–
O=C(O)CC(NC(=S)NCc1ccccc1)C(=O)O (stereo unspecified),86.3%,–
CCCCN(C(=O)NC(=O)Nc1nc2ccc(OC)cc2s1)S(C)(=O)=O,83.8%,–
